RXFP1 antag: qHTS Assay for Antagonists of the Relaxin Receptor RXFP1; Relaxin receptor 1 (Homo sapiens), Q9HBX9; HEK293-RXFP1, relaxin-stimulated cAMP HTRF, 30 min; active compounds read low; activity change, negative = inhibition, % at 57.5 µM; hit rate 0.59% among 350,000; AID 1259400, 2018;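 active means activity change of -60% or lower, but not beyond a set lower limit; inconclusive means change between -60% and -40%, or beyond the set limit; inactive means change above -40%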
Target sequence (Q9HBX9 whole entry, looked up): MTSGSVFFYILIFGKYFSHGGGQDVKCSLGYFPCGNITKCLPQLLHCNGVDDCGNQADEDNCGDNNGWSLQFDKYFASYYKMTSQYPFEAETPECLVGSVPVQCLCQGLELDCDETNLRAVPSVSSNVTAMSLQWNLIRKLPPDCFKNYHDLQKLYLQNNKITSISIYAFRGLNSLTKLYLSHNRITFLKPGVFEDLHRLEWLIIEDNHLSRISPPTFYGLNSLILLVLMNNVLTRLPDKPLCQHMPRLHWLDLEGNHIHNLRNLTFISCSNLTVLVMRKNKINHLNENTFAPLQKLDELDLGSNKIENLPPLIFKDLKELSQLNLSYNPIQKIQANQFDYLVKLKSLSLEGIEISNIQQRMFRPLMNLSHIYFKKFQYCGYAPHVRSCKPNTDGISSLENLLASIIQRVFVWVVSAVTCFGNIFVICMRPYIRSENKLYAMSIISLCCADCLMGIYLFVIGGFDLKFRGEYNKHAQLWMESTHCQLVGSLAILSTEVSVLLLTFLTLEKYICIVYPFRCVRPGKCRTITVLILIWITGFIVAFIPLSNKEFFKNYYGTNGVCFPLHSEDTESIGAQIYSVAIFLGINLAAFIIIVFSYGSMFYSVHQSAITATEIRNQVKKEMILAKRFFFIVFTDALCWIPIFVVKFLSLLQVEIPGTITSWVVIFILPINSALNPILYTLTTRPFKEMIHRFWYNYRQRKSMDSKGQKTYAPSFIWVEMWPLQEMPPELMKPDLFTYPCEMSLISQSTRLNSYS
Giardia killer: Small Molecules that selectively kill Giardia lamblia: qHTS | Giardia lamblia trophozoite viability | activity change, % at 7.66 µM, hits read low | hit rate 0.15% among 340,000 | AID 540267, 2011; in the data active means activity change below about -80%; inconclusive means between about -30% and that limit;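 further: parasites exposed to compound for two days anaerobically before the ATP read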
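Compounds were tested on trophozoites seeded at 100 cells/well and held 48 hrs at 37 deg C anaerobically. An ATP-based luminescent kit measured the remaining live cells.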
RXFP1 ag: qHTS Assay for Agonists of the Relaxin Receptor RXFP1; Relaxin receptor 1 (Homo sapiens), Q9HBX9; HEK293T-RXFP1 cAMP TR-FRET, 30 min; response scale: percent of porcine relaxin response, buffer zero; Potency, µM (titrated, usually from 57.5 µM), hits mostly activators; hit rate 0.3% among 370,000; AID 2676, 2010; active means well fitted activation curve with a large enough effect; inconclusive means small, poorly fitted or top-dose-only effect; further: nearly all actives have a fitted effect of over 60% in size
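HEK293T cells stably expressing RXFP1 were pretreated with the PDE4 inhibitor Ro 20174, exposed to compounds for 30 min at 37C, lysed, and cAMP was read by TR-FRET. Data normalized to buffer (basal) and 29 nM porcine relaxin (100%).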
gsp agonist: qHTS for Agonist of gsp, the Etiologic Mutation Responsible for Fibrous Dysplasia/McCune-Albright Syndrome: qHTS. Potency, µM (titrated, usually from 76.9 µM), actives largely listed as activators. gsp mutant cells, cAMP HTRF, 30 min. hit rate 0.13% among 340,000; active means well fitted activation curve with a large enough effect; inconclusive means small, poorly fitted or top-dose-only effect, or another doubt; inactive means no such curve, though single readings can be large or run the other way; cell line not stated here;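 further: phosphodiesterase inhibitor Ro 20-1724 added with compounds to block cAMP breakdown; nearly all actives have a fitted effect of over 60% in size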
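Cells in DMEM/10% FBS with G418 were pretreated with compounds in DMSO plus […] (300 uM stock) for 30 min at 37C. cAMP was measured by HTRF (cAMP-d2 plus anti-cAMP antibody-K) after 30 min at room temperature.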
gsp antagonist: qHTS for Antagonists of gsp, the Etiologic Mutation Responsible for Fibrous Dysplasia/McCune-Albright Syndrome: qHTS; gsp-mutant cells, cAMP HTRF, 30 min; Potency, µM (doses to about 76.9 µM), usual class: inhibitors; hit rate 0.4% among 340,000; AID 624288, 2012; calls by dose curve; cell line not stated here;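 further: intracellular cAMP measured with PDE inhibitor Ro 20-1724 present during compound exposure; nearly all actives have a fitted effect of over 65% in size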
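G418-selected cells were plated in DMEM/10% FBS for 16-24 h at 37C, then treated with compounds plus the PDE inhibitor […] (300 uM solution added) for 30 min at 37C. Intracellular cAMP was measured by HTRF after 30 min lysis at room temperature.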
Coupling enz: qHTS Assay for Inhibitors of Fructose-1,6-bisphosphate Aldolase from Giardia Lamblia: Coupling assay counterscreen. coupling enzyme system counterscreen, AmpLite Red fluorescence. activity change, negative = inhibition, % at 58.2 µM, hits read low. AID 2472, 2010. hit rate 0.67% among 290,000; in the data active means activity change below about -30%
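Fluorescence at 525 nm excitation and 598 nm emission measured inhibition of the coupled detection system without aldolase. Compounds (at 57.5 uM final) were preincubated 10 min at room temperature with coupling enzyme reagent before a 20 min substrate/AmpLite Red step.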
A number is an active result; 0 = inactive; ? = inconclusive; - = no result shown; [ ] = remark or other dose. Hits are enriched below; roughly 1.6% of the tested compounds scored in any of these assays.

SMILES | RXFP1 antag | Giardia killer | RXFP1 ag | gsp agonist | gsp antagonist | Coupling enz
OCCNc1nc(-c2cccs2)nc2ccccc12 | - | 0 | - | - | - | -
COc1ccc(C(NCC(=O)NC(C)c2ccc(Cl)cc2)c2ccccc2)cc1 (stereo not given) | 0 | 0 | 0 | ? | 0 | 0
CCN(CC)c1ccc2cc(-c3nc4ccccc4[nH]3)c(=O)oc2c1 | 0 | -108.2 | 0 | 0 | 0 | 0
Cc1nn(C)c(C)c1CN(C)S(=O)(=O)c1ccc2ccccc2c1 | 0 | 0 | 0 | 0 | 14µM | 0
CC(OC(=O)c1ccc(O)cc1)C(=O)Nc1nc(-c2ccccc2)cs1 (stereo not given) | -85.0 | 0 | 0 | 0 | ? | -
COc1ccc2oc(=O)c(/C(N)=N/NC(=O)c3ccncc3)cc2c1 | 0 | 0 | 0 | 0[15.4 µM] | 0 | 0
Cc1nn(CCc2nn[nH]n2)c2nc(-c3ccc(C4CCCCC4)cc3)cc(C(F)(F)F)c12 | 0 | 0 | 0 | 0[15.4 µM] | 11µM | 0
N#Cc1c(N)sc2c1CCCCCC2 | 0 | 0 | 0 | 0 | 0 | 0
COc1ccc(OC)c(C2=Nn3c(nnc3-c3ccccc3C)SC2)c1 | - | - | - | - | - | 0
CCOC(=O)N/N=C\c1ccc([N+](=O)[O-])o1 | 0 | -95 | 0 | 0 | 0 | 0
O=C(Nc1cccc(Br)c1)c1ccc2nc(N3C(=O)CCC3=O)sc2c1 | 0 | 0 | 0 | 0 | 35.5µM | 0
CCOc1ccc(CCNC(=O)CSc2n[nH]c(-c3ccccc3)n2)cc1OCC | 0 | - | 0 | - | - | -
Cc1ccc(C)c(Cn2c3ccccc3c3cnn(CC(=O)NCCN4CCOCC4)c(=O)c32)c1 | 0 | 0 | 0 | 0 | 0 | 0
CC(Oc1cccnc1[N+](=O)[O-])C(=O)Nc1cccc(Cl)c1 (stereo not given) | -97 | -87 | 0 | 0 | 0 | -
C/C(CCC(=O)OC[C@@H]1O[C@H](C#Cc2ccccc2)C=C[C@@H]1Oc1ccc(C)cc1)=N/OC[C@@H](C)[C@H](OCc1ccccc1)C(C)C | - | - | - | - | - | 0
CCC(C(=O)NC(C)(C)C)N(Cc1ccc(F)cc1)C(=O)c1snc(C(N)=O)c1N (stereo not given) | 0 | 0 | 0 | 0[15.4 µM] | 0 | 0
COc1ccc(-n2c(=S)[nH]c3cc(C(=O)NCc4ccccc4)ccc3c2=O)c(OC)c1 | 0 | 0 | 0 | 0[15.4 µM] | 20µM | 0
Cc1ccc(/C=N/NC(=O)c2nnn(-c3nonc3N)c2-c2ccc3c(c2)OCO3)s1 | 0 | 0 | 0 | 0 | 39.8µM | 0
CCNC(=S)NNC(=O)c1cc(-c2cccc(OC)c2)nc2ccccc12 | 0 | 0 | 0 | 0 | 0 | 0
Cc1ccc(C(=O)N(Cc2ccc(N(C)C)cc2)Cc2ccco2)cc1 | 0 | - | 0 | - | - | -
c1ccc(CN2CCN(c3ncnc4c3[nH]c3ccccc34)CC2)cc1 | - | 0 | 0 | 0 | 32µM | 0
COc1ccc(-c2ccc3c(n2)CCCN3C[C@H](O)CN2CCCc3nc(C)c(C)cc32)cc1 | - | - | - | - | - | 0
Cc1ccccc1C(=O)Nc1scc(-c2ccc(Br)cc2)c1C(=O)O | 0 | 0 | - | 0[15.4 µM] | 40µM | -
COc1ccc(NC(=O)/C(C#N)=C\c2ccc(-c3cc(C(=O)O)ccc3C)o2)cc1 | 0 | 0 | 0 | 0 | 45µM | 0
Cc1ccccc1N1CCN(CCc2nnc3n2CCCC3)CC1 | 0 | - | - | - | - | -
O=C(Nc1nccs1)C1CC(=O)N(CCc2ccc(F)cc2)C1 (stereo not given) | 0 | 0 | 0 | 0 | 0 | 0
O=C(Nc1ccc(-c2cn3ccsc3n2)cc1)C1COc2ccccc2O1 (stereo not given) | 0 | 0 | 0 | 0 | 39.8µM | 0
CCCCCOC(=O)C1=C(C)N(C)C(=O)NC1c1cc(Br)c(O)c(OC)c1 (stereo not given) | 0 | 0 | 0 | 0 | 7.1µM | 0
COc1ccc(/C=N/NC(=O)c2nnn(-c3nonc3N)c2-c2cccs2)cc1OC | 0 | 0 | 0 | 0 | 0 | -
